# Source: the supplement of paper PMC12669032
# System: Roseburia intestinalis
# Experiment: growth AUC relative to DMSO control (median of replicates) (fraction); higher = more growth (less inhibition), active = hit call of the paper
# Conditions: 20 µM; 24 h;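 active = AUC reduced over 20% with Padj below 0.05 in at least 2 of 3 replicates; inactive = otherwise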
# Method in brief: (§1)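 Hourly OD600 readings over 24 h tracked anaerobic gut bacterial monocultures grown at 37 °C in mGAM from OD600 0.05 with 20 µM compound (1% DMSO). After the minimum OD was set to 0, area under the growth curve was normalised to the plate median of solvent-only wells, or to row and column medians on the industrial chemical plate. Values are medians of three biological replicates grown on separate days.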
row,SMILES,growth AUC
1,O=C(Nc1ccc(Cl)cc1C(O)c1ccccc1)c1ccncc1 (stereo not drawn),0.994 (inactive)
2,Oc1c(Cl)cc(Cl)c(Cl)c1Cc1c(O)c(Cl)cc(Cl)c1Cl,0.0498 (active)
3,c1cc2ccc3ccc4ccc5cccc6c(c1)c2c3c4c56,1.02 (inactive)
4,CCSC(=O)COc1ccc(Cl)cc1C,0.969 (inactive)
5,CN(C)C(=O)SCCCCOc1ccccc1,0.998 (inactive)
6,COc1c(Cl)ccc(Cl)c1C(=O)O,0.976 (inactive)
7,CC(C)CCCCCCc1ccc(O)cc1,0.958 (inactive)
8,C=CCOC(Cn1ccnc1)c1ccc(Cl)cc1Cl (stereo not drawn),0.767 (active)
9,CCOC(=O)c1ccc(O)cc1,0.888 (inactive)
10,O=S(=O)(Cc1ccc(Cl)cc1)c1ccc(Cl)cc1,1.05 (inactive)
11,CCS(=O)(=O)c1nnc(N(C)C(=O)NC)s1,1 (inactive)
12,Cc1cccc(C)c1N(CC(=O)O)C(=O)CS(=O)(=O)[O-].[Na+],0.979 (inactive)
13,Nc1cc(Cl)nc(C(=O)O)c1Cl,1.01 (inactive)
14,CCCCCCCC/C=C\CCCCCCCCCCCC(=O)O,0.973 (inactive)
15,COC(=O)c1ccc(I)cc1S(=O)(=O)[N-]C(=O)Nc1nc(C)nc(OC)n1.[Na+],0.934 (inactive)
16,c1ccc2[nH]c(-c3cscn3)nc2c1,0.998 (inactive)
17,CC1(C)C(=O)Oc2ccc(OS(C)(=O)=O)cc21,1.02 (inactive)
18,Cn1cc(C(=O)Nc2ccc(F)cc2-c2ccc(Cl)c(Cl)c2)c(C(F)F)n1,0.989 (inactive)
19,NC(=O)Cc1cccc2ccccc12,1.05 (inactive)
20,Oc1ccccc1O,1.1 (inactive)

row,SMILES,growth AUC
1,O=C(Nc1ccc(F)cc1)c1cccc(Oc2cccc(C(F)(F)F)c2)n1,0.918 (inactive)
2,COC(=O)[C@@H](C)Oc1ccc(Oc2ncc(C(F)(F)F)cc2Cl)cc1,1 (inactive)
3,CC(C)c1ccccc1,0.991 (inactive)
4,Clc1ccc(Sc2cc(Cl)c(Cl)cc2Cl)cc1,0.937 (inactive)
5,CCc1cccc(C)c1NC(=O)CS(=O)(=O)[O-].[Na+],1 (inactive)
6,COC(=O)c1ccc(C(=O)OC)cc1,0.997 (inactive)
7,CCNc1nc(Cl)nc(N(CC)CC)n1,1.01 (inactive)
8,c1ccc2c(c1)Cc1ccccc1-2,1 (inactive)
9,COc1ccc(NC(=O)N(C)C)cc1Cl,0.925 (inactive)
10,CC(CNC(=S)[S-])NC(=S)[S-].[Zn+2] (mixture of isomers),0.979 (inactive)
11,Cc1nn(C)c(OCC(=O)c2ccccc2)c1C(=O)c1ccc(Cl)cc1Cl,0.981 (inactive)
12,CNC(=O)/C(=N/OC)c1ccccc1CO/N=C(C)/C(=N/OC)C(/C)=N/OC,1.01 (inactive)
13,NC1=C(Cl)C(=O)c2ccccc2C1=O,0.963 (inactive)
14,CCOCN(C(=O)C(=O)O)c1c(C)cccc1CC,0.996 (inactive)
15,CCOC(=O)C1=NOC(c2ccccc2)(c2ccccc2)C1,1.01 (inactive)
16,CCCCC(CC)COC(=O)COc1cc(Cl)c(Cl)cc1Cl (stereo not drawn),0.966 (inactive)
17,CCOC(=O)C1=NN(c2ccc(Cl)cc2Cl)C(C)(C(=O)OCC)C1 (stereo not drawn),0.952 (inactive)
18,CCN(CC)C(=O)c1cccc(C)c1,0.967 (inactive)
19,COC1CCC2(CC1)NC(=O)C(c1cc(C)ccc1C)C2O (stereo not drawn),0.974 (inactive)

# System: Streptococcus salivarius
# Experiment: as above
# Conditions: 20 µM; 24 h
# Method in brief: as §1
row,SMILES,growth AUC
1,O=C(Nc1ccc(Cl)cc1C(O)c1ccccc1)c1ccncc1 (stereo not drawn),1 (inactive)
2,Oc1c(Cl)cc(Cl)c(Cl)c1Cc1c(O)c(Cl)cc(Cl)c1Cl,0.0329 (active)
3,c1cc2ccc3ccc4ccc5cccc6c(c1)c2c3c4c56,1.02 (inactive)
4,CCSC(=O)COc1ccc(Cl)cc1C,0.915 (inactive)
5,CN(C)C(=O)SCCCCOc1ccccc1,0.99 (inactive)
6,COc1c(Cl)ccc(Cl)c1C(=O)O,1.03 (inactive)
7,CC(C)CCCCCCc1ccc(O)cc1,0.965 (inactive)
8,C=CCOC(Cn1ccnc1)c1ccc(Cl)cc1Cl (stereo not drawn),0.915 (inactive)
9,CCOC(=O)c1ccc(O)cc1,1.01 (inactive)
10,O=S(=O)(Cc1ccc(Cl)cc1)c1ccc(Cl)cc1,1.06 (inactive)
11,CCS(=O)(=O)c1nnc(N(C)C(=O)NC)s1,0.99 (inactive)
12,Cc1cccc(C)c1N(CC(=O)O)C(=O)CS(=O)(=O)[O-].[Na+],0.972 (inactive)
13,Nc1cc(Cl)nc(C(=O)O)c1Cl,1.03 (inactive)
14,CCCCCCCC/C=C\CCCCCCCCCCCC(=O)O,0.898 (inactive)
15,COC(=O)c1ccc(I)cc1S(=O)(=O)[N-]C(=O)Nc1nc(C)nc(OC)n1.[Na+],0.948 (inactive)
16,c1ccc2[nH]c(-c3cscn3)nc2c1,0.937 (inactive)
17,CC1(C)C(=O)Oc2ccc(OS(C)(=O)=O)cc21,1.02 (inactive)
18,Cn1cc(C(=O)Nc2ccc(F)cc2-c2ccc(Cl)c(Cl)c2)c(C(F)F)n1,0.897 (inactive)
19,NC(=O)Cc1cccc2ccccc12,1.05 (inactive)
20,Oc1ccccc1O,0.987 (inactive)

row,SMILES,growth AUC
1,O=C(Nc1ccc(F)cc1)c1cccc(Oc2cccc(C(F)(F)F)c2)n1,0.956 (inactive)
2,COC(=O)[C@@H](C)Oc1ccc(Oc2ncc(C(F)(F)F)cc2Cl)cc1,0.984 (inactive)
3,CC(C)c1ccccc1,0.968 (inactive)
4,Clc1ccc(Sc2cc(Cl)c(Cl)cc2Cl)cc1,0.933 (inactive)
5,CCc1cccc(C)c1NC(=O)CS(=O)(=O)[O-].[Na+],1.01 (inactive)
6,COC(=O)c1ccc(C(=O)OC)cc1,0.951 (inactive)
7,CCNc1nc(Cl)nc(N(CC)CC)n1,1.02 (inactive)
8,c1ccc2c(c1)Cc1ccccc1-2,0.985 (inactive)
9,COc1ccc(NC(=O)N(C)C)cc1Cl,0.927 (inactive)
10,CC(CNC(=S)[S-])NC(=S)[S-].[Zn+2] (mixture of isomers),0.988 (inactive)
11,Cc1nn(C)c(OCC(=O)c2ccccc2)c1C(=O)c1ccc(Cl)cc1Cl,1.01 (inactive)
12,CNC(=O)/C(=N/OC)c1ccccc1CO/N=C(C)/C(=N/OC)C(/C)=N/OC,1.01 (inactive)
13,NC1=C(Cl)C(=O)c2ccccc2C1=O,1 (inactive)
14,CCOCN(C(=O)C(=O)O)c1c(C)cccc1CC,1.04 (inactive)
15,CCOC(=O)C1=NOC(c2ccccc2)(c2ccccc2)C1,0.959 (inactive)
16,CCCCC(CC)COC(=O)COc1cc(Cl)c(Cl)cc1Cl (stereo not drawn),1 (inactive)
17,CCOC(=O)C1=NN(c2ccc(Cl)cc2Cl)C(C)(C(=O)OCC)C1 (stereo not drawn),0.994 (inactive)
18,CCN(CC)C(=O)c1cccc(C)c1,0.96 (inactive)
19,COC1CCC2(CC1)NC(=O)C(c1cc(C)ccc1C)C2O (stereo not drawn),1.04 (inactive)
